High-throughput results deposited in PubChem BioAssay by National Center for Advancing Translational Sciences (NCATS).
Only some compounds are listed: those with a hit (about 0.51% of all), similar ones and a draw of the others.
Vif-APOBEC3F blk = Vif-A3F binding inhibition. HeLa A3F-eYFP + Vif (tagged APOBEC3F with the HIV-1 protein that degrades it), YFP fluorescence increase. Potency, µM (highest dose often 46.1 µM), without a hit: at the highest dose activity, negative = active. hit rate 0.2% among 390,000. AID 602313; further: % of control where 0% means no effect; nearly all actives have a fitted effect of over 65% in size
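Fluorescence increase (Ex 488/Em 500-530) after overnight compound treatment at 37 deg C flags inhibition of Vif-driven A3F-eYFP loss in stable HeLa A3F-eYFP/Vif cells seeded overnight beforehand.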
Epigenetic reg = derepresses silenced GFP reporter in murine cells; murine LDR cells, GFP reporter derepression, 30 h; Potency, µM (top dose mostly 53.9 µM), for inactives: top-dose GFP activation, actives largely listed as activators; hit rate 0.2% among 280,000; AID 1865; further: % of control where 0% means no effect; nearly all actives have a fitted effect of over 60% in size
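In this reporter-derepression format, murine cells bearing a silenced integrated CMV-GFP locus incubate with test compound (30 h, 37 C), then are washed and imaged; fluorescent objects of 20–120 um count as induced cells.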
Vif-A3G inh = blocks the Vif interaction with human APOBEC3G | Q9HC16 | hit rate 0.076% among 410,000 | Potency, µM (titrated, usually from 46.1 µM), for the others: top-dose activity, negative = active, usual class: inhibitors | HeLa A3G-eYFP + Vif (tagged APOBEC3G with the HIV-1 protein that degrades it), YFP fluorescence, overnight; further: on the % scale 0 is the no-effect control and ±100 the full control effect; nearly all actives have a fitted effect of over 60% in size
Target sequence (Q9HC16 whole entry, looked up): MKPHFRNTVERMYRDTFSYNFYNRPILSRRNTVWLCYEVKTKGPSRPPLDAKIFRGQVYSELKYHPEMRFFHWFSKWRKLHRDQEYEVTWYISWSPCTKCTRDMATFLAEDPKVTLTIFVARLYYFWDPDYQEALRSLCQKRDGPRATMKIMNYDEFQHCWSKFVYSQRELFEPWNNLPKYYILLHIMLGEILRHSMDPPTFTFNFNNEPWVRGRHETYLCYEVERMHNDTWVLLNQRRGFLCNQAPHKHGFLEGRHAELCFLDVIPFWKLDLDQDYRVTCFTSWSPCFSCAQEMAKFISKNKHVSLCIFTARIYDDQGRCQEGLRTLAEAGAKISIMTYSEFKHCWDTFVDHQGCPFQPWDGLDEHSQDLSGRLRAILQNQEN
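HeLa cells stably expressing Vif and C-terminally eYFP-tagged A3G, seeded overnight at 37 deg C, then exposed to compound by pintool overnight at 37 deg C. Rise in yellow fluorescence (Ex 488/Em 500-530, Acumen) marks blocked Vif-driven A3G degradation.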
PINK1 modulator = changes PINK1 expression; PINK1 immunofluorescence, high-content cytometry, 24 h; Potency, µM (titrated, usually from 76.6 µM), inactives show at the highest dose activation (PINK1 increase), hits mostly activators; hit rate 0.2% among 410,000; AID 624263; active means well fitted activation curve with a large enough effect; inconclusive means small, poorly fitted or top-dose-only effect; cell line not stated here; further: % of control where 0% means no effect; nearly all actives have a fitted effect of over 65% in size
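Fluorescence from anti-PINK1 antibody, together with nuclear and cell stains, was scanned on a laser-scanning cytometer. Before staining, stable-line cells were incubated 24 hours with compounds at 5 concentrations; primary antibody 12 h at 10 degrees C.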
Active calls of the source: *; ? = inconclusive; / = no result shown; [ ] = dose if it differs, or a comment. Unless noted, the call rests on the fitted dose curve; in most records, active means well fitted curve in the direction sought with a large enough effect; inconclusive means small, poorly fitted or top-dose-only effect, or another doubt; inactive means no such curve, though single readings can be large; an effect the other way counts as inactive or inconclusive. Potency means the concentration at half of the fitted maximal effect.

SMILES	Vif-APOBEC3F blk	Epigenetic reg	Vif-A3G inh	PINK1 modulator
O=C(Nc1ccc(OC(F)(F)F)cc1)C1=NCCN1	3%	5%	2%	0%
C[C@H](NC(=O)c1nc[nH]c1C(=O)N[C@@H](CCCCNC(=O)OC(C)(C)C)C(=O)OC(C)(C)C)C(=O)OC(C)(C)C	-4%	1%	-6%	4%
CN(C)c1ccc(/C=C/c2ccnc3c(Cl)cccc23)cc1	/	/	3.5µM*	/
CN(C)c1ccc(/C=C/c2cc(/C=C/c3ccc(N(C)C)cc3)c3ccccc3n2)cc1	/	/	2.8µM*	20%
CCN(CC)CCC[C@H](C)Nc1c2ccc(Cl)cc2nc2ccc(OC)cc12	/	3.5µM*	/	/
COc1ccc(C2CC(c3ccncc3)=NN2c2ccc(S(N)(=O)=O)cc2)cc1 (stereo not drawn)	11µM*	/	?	1%
Cc1ccc2c(c1)N=C(c1ccc(F)cc1)CO2	-16%	0%	-1%	16%
CN=C1NN=C(c2cc(C)n(-c3c(C)n(C)n(-c4ccccc4)c3=O)c2C)CS1	5%	1%	-7%	-1%
CC[n+]1c(/C=C/c2c[nH]c3ccccc23)ccc2cc(C)ccc21	-124%	4.5µM*	?	4%
Cc1ccc(N=C2NC(=O)/C(=C\c3ccco3)S2)cc1	0%	1%	-6%	4%
Cc1ccc(-c2cn3nc(-c4ccccc4)c(-c4ccccc4)nc3n2)cc1	4.5µM*	0%	-18%	-1%
CO/N=C/C(C#N)c1ncc(C(F)(F)F)cc1Cl (stereo not drawn)	-3%	2%	6%	13µM*
O=C1C2=C(Nc3ccccc3SC2c2ccc(Cl)c(Cl)c2)c2ccccc21 (stereo not drawn)	3%	-1%	3%	?
Cc1cc(C(F)(F)F)c(C#N)c(SCC(=O)Nc2nc3cc(Br)ccc3s2)n1	?	-3%	?	14µM*
CCN(CC(=O)Nc1ccccc1-c1ccccc1)Cc1nc2ccccc2c(=O)[nH]1	-1%	4%	7.1µM*	2%
Cc1ccc2nc(/C(C#N)=C/c3ccc(-c4cccc([N+](=O)[O-])c4)o3)[nH]c2c1	10µM*	-2%	-23%	?
CC(=O)c1c(C)[nH]c(C(=O)N2CCN(S(=O)(=O)c3ccc(C)cc3C)CC2)c1C	-4%	/	2%	0%
COC(=O)c1ccccc1C(=O)N1CCCC(C(=O)c2cc(F)ccc2F)C1 (stereo not drawn)	-9%	-1%	0%	2%
COC(=O)C(Cc1ccc(OC(=O)c2ccc(Cl)cc2)cc1)N1Cc2ccccc2C1=O (stereo not drawn)	0%	1%	-3%	5%
CCCN1C(=O)S/C(=C\c2ccc(N3CCOCC3)cc2C)C1=O	/	0%	/	/
COc1ccc(C(=S)N2CCCCC2)cc1Br	6%	0%	2%	1%
O=C(NC(=S)Nc1ccc(F)c(Cl)c1)C1CC1	-19%	/	0%	4%
Cc1cc(NC(=O)NCC(F)(F)F)no1	-18%	1%	-4%	2%
Cc1cccc(C)c1Nc1nc2ccccc2nc1NS(=O)(=O)c1ccccc1	11µM*	1%	-15%	-1%
O=[N+]([O-])c1ccc(N2CCN(Cc3ccccc3)CC2)s1	?	/	0%	5%
SMILES	Vif-APOBEC3F blk	Epigenetic reg	Vif-A3G inh	PINK1 modulator
COc1ccc(/C=C/C(=O)CC(=O)/C=C/c2cccc(O)c2OC)cc1O	/	13µM*	/	/
CNC(=O)C[C@H]1C(=O)N(c2ccccc2)C[C@@H]1Cc1ccccc1	9%	/	5%	0%
O=[N+]([O-])c1cc([N+](=O)[O-])c2oc(-c3ccccc3)c(Br)c2c1O	-15%	/	-28%	35µM*
COc1ccc(-n2c(-c3ccc(Br)cc3)c[n+]3c2CCc2ccccc2-3)cc1	2%	16%	3%	28µM*
COc1cccc(/C=c2\s/c(=C/C(=O)c3ccc(C)cc3)[nH]c2=O)c1OC	?	-1%	-13%	?
Nc1nonc1-c1nc2ccccc2n1CC(=O)Nc1ccccc1	-5%	2%	-13%	12%
N#Cc1ccccc1NC(=O)CSc1nc(-c2ccccc2)cc(C(F)(F)F)c1C#N	11µM*	13µM*	-30%	10%
COc1ccc(C=CC(=O)c2ccc(OC)c(OC)c2)cc1O	-5%	/	-26%	-1%
COC(=O)c1scc(C#N)c1N/N=C(\C#N)S(=O)(=O)c1ccc(Cl)cc1	-10%	-1%	-5%	?
Cc1cc(C)c(C)c(S(=O)(=O)N2CCN(C(=O)c3ccncc3)CC2)c1C	1%	/	4%	1%
CC(NC(=O)c1ccc(Nc2nc3ccccc3n3nnnc23)cc1)c1ccccc1 (stereo not drawn)	7.1µM*	?	?	2%
O=[N+]([O-])c1ccc(NC(=S)NCCc2ccccc2)cc1	-2%	-1%	-2%	?
CCc1ccc2nc(SCC(=O)N3CC(=O)Nc4ccccc43)c(C#N)cc2c1	?	18µM*	?	1%
Cc1ccc(CSc2ncc(Cl)c(C(=O)Nc3sc4c(c3C(N)=O)CCCC4)n2)cc1	2%	?	4%	4%
CC1CCCCN1S(=O)(=O)c1ccc(C(=O)N(CCCN(C)C)c2nc3ccc(Br)cc3s2)cc1 (stereo not drawn)	3%	/	-10%	-2%
CCOc1ccc(NC(=O)c2ccc(NC(=O)c3ccccc3Br)cc2)cc1	0%	/	-19%	8%
COc1ccc2[nH]c(C(=O)N/N=C/c3ccc(OC)c(O)c3)cc2c1	1%	/	2.5µM*	6%
Cc1c(C(=O)NCc2ccc(Cl)c(Cl)c2)sc(=O)n1Cc1ccccc1F	/	/	1%	0%
CCOc1ccc(Nc2oc(/C=C/c3ccc(OC)c(OC)c3)nc2C#N)cc1	0%	32µM*	3%	3%
CCCCOc1ccc(-c2cc(C(F)(F)F)c(C#N)c(SCC(=O)O)n2)cc1	11µM*	25µM*	-9%	?
Cc1cccc(NC(=O)C(=O)NCCCN2CCOCC2)c1	12%	-1%	-1%	-1%
FC(F)(F)c1cccc(-c2nc3nc(Cl)c(Cl)nc3[nH]2)c1	1%	1%	?	2.8µM*
Cc1ccc(S(N)(=O)=O)cc1	4%	/	0%	0%
O=c1c(/C=C(\O)c2ccc(F)cc2)nc2ccccc2n1-c1ccccc1	?	13µM*	1%	28%
CSc1nsc(/C=C/Nc2ccc(O)cc2C)c1C#N	10µM*	?	?	4%
Cc1ccc(Nc2nc(Cl)c(C=O)s2)cc1Cl	22µM*	?	?	5%
O=[N+]([O-])c1cccc(N2Cc3ccccc3C2)c1	7%	-1%	-6%	8%
Cn1c(=O)c(NC2CCCCC2)c2c3c(cccc31)C(=O)c1ccccc1-2	-57%	0.13µM*	?	15%
COC(=O)CCC(=O)OC1(C)C(=O)C2=COC(c3ccc(OC)cc3)=CC2=C(Br)C1=O (stereo not drawn)	-3%	0%	-2%	0%
